# Results reported in PubChem BioAssay AID1347426 (Functional Genomics Laboratory (NCATS/FGL), 2020).
# Among all 31,000 sequences or so, about 1,400 (4.5%) were called active.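 The calls were made as follows: active = median seed-adjusted z-score above 1 or below -1; inactive = the rest.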 Many of the other results were omitted from the sample, so actives are more common in it than they were.
# Experiment: Novel Modifiers of Survival Motor Neuron (SMN) Protein: Gene Identification via Genome-wide siRNA Screen
# Conditions: HEK293T SMN2-luciferase reporter, siRNA knockdown, 72 h; actives lie on both sides
# Source text: Spinal muscular atrophy (SMA) is the most common neuromuscular autosomal recessive disorder and one of the leading genetic causes of infant death. SMA results from mutations inducing loss of function or deletion in the survival of motor neuron-1 gene (SMN1), leading to deficiency of the survival motor neuron (SMN) protein. Although a second nearly identical gene, SMN2, is retained in humans, its expression primarily produces an aberrantly spliced isoform that is largely unstable and quickly degraded. We performed a genome-wide RNAi screen using a cell-based reporter assay to identify genes and pathways that modulate SMN protein stability. The screen identified over 200 genes that led to the greatest increase or decrease in luciferase expression.
# Using HEK293T cells stably expressing a luciferase reporter that combines the promoter and splicing based cassettes in tandem with the major portion of the native SMN2 cDNA with luciferase, we performed a genome-wide RNAi screen to identify modulators of SMN protein levels. Luciferase is expressed when full-length SMN protein is generated with luminescence signal proportional to SMN protein levels. Our luciferase-based reporter assay was used to screen Ambion Silencer Select Human Druggable Genome siRNA library (10418 genes, 3 unique siRNAs per gene) using lipid-based reverse transfection.
# Briefly, 1 pmol of each siRNA was spotted to a well of a 384-well plate (Corning, Corning, NY) and 20 microL of serum-free DMEM containing […] of Lipofectamine RNAiMax (Life Technologies, Carlsbad, CA) was then added to each well. Transfected cells were maintained at 37 degrees C in 5% CO2 for 72 hours, 20 microL of ONE-Glo Reagent (Promega) was added to wells for luciferase quantification. Raw luminescence reads were normalized to Ambion(R) Silencer(R) Negative Control #2 siRNA, then log10 transformed. A robust statistical measure of median absolute deviation (MAD) to standardize siRNA activities from each screen. Common Seed Analysis was used to help prioritize clean hits as opposed to those appearing to arise from seed based off-target effects. Candidate modulators were defined as the genes having a MAD score greater than 1.0 or less than -1.0.
row,Sequence,median seed-adjusted z-score
1,CAAGCUCUGAUAUACCGAATT against HIVEP1,0.532 (inactive)
2,CCUCAAGGAUUGGGACUAUTT against SLC22A17,-0.149 (inactive)
3,GGAGUGCAAAAGGAACGAATT against APIP,-0.0945 (inactive)
4,GGGUUGGUGUGAUUGGAGUTT against LOC647743,-0.203 (inactive)
5,UUGUGGAUGUUGAACCUAATT against SNRPD1,-2.97 (active)
6,CUCACAACAAAUUACUUAATT against CYP2C9,0.246 (inactive)
7,GCUUUGCUCUGUACCCUGATT against CTSK,0.0972 (inactive)
8,GGCUUCUACUGGUGUCUGATT against PIGR,-0.35 (inactive)
9,GGACCCAGUAUUUCAGGAATT against SFXN4,-0.174 (inactive)
10,GCCUUAAGAUCUCGGCGUATT against PTPRK,0 (inactive)
11,GGAACUAGAUGUCAUGUAUTT against VILL,0.518 (inactive)
12,GGCUGUAAACUGCGCAUCATT against APOBEC2,0.232 (inactive)
13,CCAACCACCAGAUCUAUGATT against LBX1,-0.36 (inactive)
14,AGCCGUGGAUGGUAGAUCUTT against ZNF2,-0.119 (inactive)
15,UGAAUUACCUGGACCGUUUTT against CCND2,-0.819 (inactive)
16,GAAUGGAAGAUUUCACCUUTT against SNAPC3,-1.72 (active)
17,GAAUGCGAUUCACACCUUUTT against CAT,0 (inactive)
18,GGCAAAAUCUGGACACCAUTT against TFAP4,-0.0515 (inactive)
19,CCACUGUACUGAGUGACCATT against HECTD3,0 (inactive)
20,GAUGCGAUUUGAUGAGAUATT against EPS15L1,-0.0511 (inactive)
21,GGGUAUCACCUCACGCUUATT against ABCA12,0.0759 (inactive)
22,CAUUAUCGAUACUAUGUAATT against PSMD6,-1.03 (active)

row,Sequence,median seed-adjusted z-score
1,CUUUGUCAGAGAUCACUUATT against PIPOX,1.06 (active)
2,GCGUUGGUCGGGAUGAUUATT against P2RY10,-0.432 (inactive)
3,GGAGAAAUCAGCUACAGGATT against SRD5A2,0.185 (inactive)
4,CCGGGUUAAUUACCACCUUTT against MTHFR,0 (inactive)
5,GCGACUUUCUUGGUUUGCATT against SNX2,-0.569 (inactive)
6,GAAGAAUAGUGAUGCUCGATT against GRIA1,0.927 (inactive)
7,GAUCAAACCUUGUAUCUCUTT against ARG2,-0.796 (inactive)
8,GAUGACUUUUGAUAGUGAATT against ODC1,-1.64 (active)
9,GACCUGCUCUGUAACCUCATT against NAALADL1,-0.0444 (inactive)
10,GCCUGAUACAAAAUCAACATT against TRPC5,-1.14 (active)
11,CUCAUUGAGUUGGACAAAUTT against RHOU,-1.44 (active)
12,CUAUAGCAAGUGAACUAAATT against COG5,-0.0609 (inactive)
13,GAAUGUUGACUCUACUGCATT against POLR3K,0.504 (inactive)
14,CAGUGGAAAUAAUUACGUUTT against MDH1B,-1.13 (active)
15,GACAGUAACUUUAAUUCCATT against IDH3A,0.137 (inactive)
16,GGAUGGUCUUUUAGUAAGATT against CBR4,-0.66 (inactive)
17,AGAACUUUGUGCACCGUGATT against ZAP70,-0.674 (inactive)
18,CCAGAGAAAUGAGAUUGGATT against ZNF195,0.0753 (inactive)
19,GUCUAAUGCACUUAGCUAATT against HEL308,0.229 (inactive)
20,CCCAUAAUAUCAUUGAGAATT against SREBF2,-0.606 (inactive)
21,GAGUCGAACUUUACUGUCUTT against MLL2,-2.11 (active)
22,AUCCUUAUUUGACACGAAATT against HOXC8,-0.0285 (inactive)

row,Sequence,median seed-adjusted z-score
1,GGAUCGAACCCAUGGAUCATT against ROCK2,-0.149 (inactive)
2,GAGCUGACGUGUACUCAUATT against USP5,0.596 (inactive)
3,UCGAUGUACUGGAGACGGATT against NUCB1,0.232 (inactive)
4,CCGCUGAGGUGACAACAAATT against XRCC5,-1.11 (active)
5,GCUACAUCCUGUUCGAGAATT against CYP27A1,-0.391 (inactive)
6,CCUCAUAUGUGGGACAGAATT against USP3,-0.176 (inactive)
7,UCACUUUCCCUGUAAAUAUTT against CD84,0.629 (inactive)
8,GGUGGAGGACCAAACAGAATT against MGAT4B,0.0142 (inactive)
9,CAGUUGAUUUAAGAGGUAATT against PRPF4B,-2.29 (active)
10,GGCUUCAUAUCUAGACUAATT against APOBEC3A,0.467 (inactive)
11,ACAGCGAGGUCAAAAGAAATT against HSD11B1,-0.174 (inactive)
12,GAUGGAUUCUUGUUCCGUUTT against KCTD16,0.00219 (inactive)
13,GUAUCUGCGAGGACGAAAATT against RNF113B,-0.228 (inactive)
14,CCUUCACACGUACCACAAATT against TEKT2,-0.349 (inactive)
15,CCGUCAUUGUCAACCGGAATT against SLC4A5,1.3 (active)
16,CCACUGGAAUGGUACUUAUTT against UBR1,-0.775 (inactive)
17,GGACGAAUGAGUUCCAGUUTT against PCDHB8,1.15 (active)
18,GGCUAUUACUCAGUACAGATT against TLN1,-0.0619 (inactive)
19,CGACACUGCCGAAUGGAAATT against SRCRB4D,-0.0568 (inactive)
20,GCUCUUCGGGAGAAUCUUUTT against CTNNAL1,0.229 (inactive)
21,CCCUAUGAGUGUCAACAAUTT against ZNF799,-1.02 (active)
22,GAAGUUUGACCAUGACUUUTT against ACCN5,0.227 (inactive)

row,Sequence,median seed-adjusted z-score
1,GCCUCGAGCCUAUUCGUUATT against PCDHB4,0.00998 (inactive)
2,GCUUAUGGAUGGAGACCAATT against RNF34,-0.0857 (inactive)
3,GGCUCUACGGUUUCAAGAUTT against CSNK2B,-1.62 (active)
4,CGACUUCUCAGAAGGCAGATT against GATA4,-0.24 (inactive)
5,GCCUAUCAGGAUCCCAGCATT against RIN1,-0.0694 (inactive)
6,CGGUGUGAAGAUGAUCUAATT against DNAJC24,-0.0166 (inactive)
7,GCAGCAAGAAGGUAGCACATT against ZNF598,-0.303 (inactive)
8,GAUUUAUGCUAGCUCUAAATT against CFL2,-0.148 (inactive)
9,GCAGAUACAUUGAUCGCAUTT against PRPF8,-1.54 (active)
10,GCACUAUCCAGUUUGUGGATT against TUBA3E,-0.35 (inactive)
11,CCAAAACAGUGGAGAGAGATT against BIN3,0.16 (inactive)
12,GCUUUGAAACUACAGAUGATT against HNRNPA3,0.915 (inactive)
13,GCAUCUACGUGGGUAACUUTT against SFRS1,-1.66 (active)
14,ACUUUGCCUUCAAGCUCUATT against SERPINA13,-0.403 (inactive)
15,GGCCUAUGCAAAAAGAGGATT against BAD,0 (inactive)
16,AAUCGCUCAUGGUUUUUAATT against LRFN3,0.483 (inactive)
17,GAUGAUCUGUGAGACCAAATT against BOC,-0.0192 (inactive)
18,CACUAGGAAUCACACCGUUTT against TINAG,0.374 (inactive)
19,UGAACUACGUGACCGCGAATT against ELAVL1,0.316 (inactive)
20,GCAUUUGGAUGGAUCAUGUTT against CD163,0.021 (inactive)
21,GCUCAUCCACUAUAACCAUTT against CA10,0.255 (inactive)
22,GAAGAUGACAUGUACCGUATT against XPA,2.03 (active)

row,Sequence,median seed-adjusted z-score
1,GUGGUGGGCUUAUCCUCUATT against NRXN3,0.897 (inactive)
2,AGACUGAACUCCGAACAGATT against SSH3,-0.0772 (inactive)
3,CGGGUUUCAUCAAAGUGCATT against RASSF5,0.11 (inactive)
4,CUAUGGGUAUGACUACUUUTT against BPHL,-0.161 (inactive)
5,UCUUAUCCUUUGUCGCAGATT against LMO3,0.496 (inactive)
6,CAUCCUGCAGAGUAUCUAATT against EPHA5,-0.00876 (inactive)
7,GAAAAAGGGUCACCAGAAATT against TSG101,1.48 (active)
8,GCUGCAUCGUAAGACAUUUTT against PCGF6,0.536 (inactive)
9,GGUUCAUGUUUGCAAUCUUTT against POLR2B,-4.81 (active)
10,CGAGUACUGUCUCAAGGUATT against TTC9B,-0.272 (inactive)
11,GGACAGAUCUUACCCAUCUTT against TRIM59,0.941 (inactive)
12,GAUUAUAAGUAUCUACGUUTT against GTPBP4,1.01 (active)
13,GUUACUUCCGAAUCCAUGATT against ZNF627,0.204 (inactive)
14,GGCUUUUAAGACUAAGGAATT against TRIM69,0.214 (inactive)
15,GGAAAGAUCUUCAAUCAUATT against ZNF597,0.366 (inactive)
16,CAUCUGAAGUGGUUAAGCATT against SLC25A26,0.0213 (inactive)
17,GUAUAGGGCCUGUAAGUUUTT against LANCL1,0 (inactive)
18,GCUUCUAUUUAGUCACGAATT against AKAP9,-1.22 (active)
19,GAGAGCAACUUAAAGACGATT against ST18,0.0762 (inactive)
20,GGAAUUUACAUGGUCUAUUTT against PHF6,-0.268 (inactive)
21,GGAGUUACGAUAGCCGGAATT against DIAPH1,0.145 (inactive)
